# Results published in PubChem BioAssay AID504832 (National Center for Advancing Translational Sciences (NCATS), 2011).
# Several values for one entry are separate records, joined by “and”; a condition that tells them apart may be missing. Equal values may be shown once. Screen size: about 310,000 compounds; about 18,000 (5.8%) were called active. Entries that show only a call come without a potency. Inconclusive results (about 22%) are left out. Calls come from the whole dose curve; as a rule, active = well fitted inhibition curve with a large enough effect; inconclusive = small, poorly fitted or top-dose-only effect, or another doubt; inactive = no such curve, though single readings can be large or run the other way. The full list was thinned out, with actives kept by preference. The source holds several records for some structures; these can differ, active in one and inactive in another.
# Test: Primary qHTS for delayed death inhibitors of the malarial parasite plastid, 48 hour incubation
# Settings: P. falciparum luciferase growth in erythrocytes; series mostly up to 28.7 µM
# Outline: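 Compounds are pin-transferred into medium, infected erythrocytes (2% hematocrit, 0.1% parasitemia final) are added, and plates sit one parasite generation at 37 C in 5% CO2. Detection reagent is then added and luminescence measured.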
# Potency is the fitted concentration of half-maximal effect.
row,SMILES,Potency
1,CN1CCN(c2ccc(NC(=O)c3ccc4c(c3)[nH]c(=O)n4Cc3ccc(F)cc3)cc2)CC1,11.7 µM (active)
2,O=C(CN1C(=O)CC(c2ccccc2)=Nc2ccccc21)NC1CCCCC1,9.28 µM (active)
3,O=C(Nc1ccncc1)Nc1ccc(F)cc1,6.57 µM (active)
4,CC(CC(=O)O)C(=O)c1ccc(Cl)c([N+](=O)[O-])c1 (stereo not given),inactive
5,CC1CC2=C(CC1/C=N/NC(N)=S)C(C)(C)CCC2 (stereo not given),13.1 µM (active)
6,CCN(CC(=O)Nc1ccccc1C(F)(F)F)C(=O)C1CCN(C(=O)Nc2ccccc2)CC1,11.7 µM (active)
7,CCN(CC(=O)NCc1ccco1)S(=O)(=O)c1ccc(F)cc1,inactive
8,CCOC(=O)C1CCN(Cc2c(C(=O)N3CCOCC3)nc3c(C)cccn23)CC1,inactive
9,CC(=O)NC(CC(=O)Nc1cccc(S(=O)(=O)N2CCCC2)c1)c1ccccc1 (stereo not given),inactive
10,CN1C(=O)C(CC(=O)Nc2ccccc2)S/C1=N/c1nccs1 (stereo not given),inactive
11,O=C(CNc1ccccc1N1CCCC1=O)Nc1cc(Cl)ccc1-n1cncn1,inactive
12,Cc1ccc(Nc2nc(N)nc(CN3CCN(Cc4ccccc4)CC3)n2)cc1Cl,inactive
13,Brc1ccccc1C1Nc2cccc3cccc(c23)N1,13.1 µM (active)
14,NS(=O)(=O)c1ccc(CCNC(=O)CCCn2c(SCC(=O)N3CCCC3)nc3ccsc3c2=O)cc1,inactive
15,CN(CC(=O)O)S(=O)(=O)c1ccc2oc3ccccc3c2c1,inactive
16,CC(C(=O)N1CCN(c2ccccc2F)CC1)c1ccc([N+](=O)[O-])cc1 (stereo not given),inactive
17,Cc1ccc(S(=O)(=O)N2CCN=C2SCc2c(F)cccc2Cl)cc1,inactive
18,COc1cc([N+](=O)[O-])ccc1NC(=O)CN1CCCC1,inactive
19,CC1CCN(C(=O)/C(=C\c2ccccc2F)NC(=O)c2ccccc2)CC1,inactive
20,Cc1cccc(C)c1NC(=O)CNC(=O)c1c(C)nn(-c2ccccc2)c1C,inactive
21,O=C(COC(=O)c1ncc(Cl)c(Cl)c1Cl)NCc1ccccc1,inactive
22,COc1cccc(S(=O)(=O)NCc2ccc(C(=O)NCc3ccccn3)cc2)c1,inactive
23,Brc1ccccc1CN1CCC(Cc2ccccc2)CC1,inactive
24,COc1cc(OC)nc(NC(=O)CCl)n1,inactive
25,CCN(CC)Cc1c(C(=O)OC)nnn1-c1nonc1N,inactive
26,Cc1ccc(S(=O)(=O)NCCCn2ccnc2)cc1C(=O)NC(C)C,inactive
27,Cc1ccc(-c2nc(CS(=O)(=O)CC(=O)NCc3ccc4c(c3)OCO4)c(C)o2)cc1,inactive

row,SMILES,Potency
1,CC(C)CC(O)C1CCN(C(=O)CCc2nnc(-c3ccc4c(c3)OCO4)o2)CC1 (stereo not given),inactive
2,COc1ccc(-c2nnc(NC(=O)CS(=O)(=O)c3ccc(Cl)cc3)o2)c(OC)c1,inactive
3,Cc1ccc2nc(N(CCN(C)C)C(=O)C3=COCCO3)sc2c1,inactive
4,Cc1cccc(N=C2SC(C)CN2C(=O)CN2C(=O)NC3(CCCC3)C2=O)c1 (stereo not given),inactive
5,CC[C@]1(O)C[C@@H]2CN(CCc3c([nH]c4ccccc34)[C@@](C(=O)OC)(c3cc4c(cc3OC)N(C)[C@H]3[C@@](O)(C(=O)OC)[C@H](OC(C)=O)[C@]5(CC)C=CCN6CC[C@]43[C@@H]65)C2)C1,0.208 µM (active)
6,Cn1c(O)c(C=Nc2ccc3c(c2)CCC3)c(=O)n(C)c1=O,inactive
7,Cc1sc2ncnc(N3CCC(C(=O)Nc4nc5ccc(Cl)cc5s4)CC3)c2c1C,inactive
8,CCOc1ccc(N/C(N)=N/c2nc(C)c(C)c(=O)[nH]2)cc1,inactive
9,COc1cccc(/C=N/Nc2ccc(Cl)nn2)c1,inactive
10,N#CC1(NC(=O)COC(=O)CSc2ccc(F)cc2)CCCCC1,inactive
11,CCN1C(=S)N[C@@H](CCc2ccccc2)[C@H](C(=O)OC)[C@H]1C,inactive
12,O=C(NCc1ccncc1)C1CCCN(S(=O)(=O)c2ccc(Br)cc2)C1 (stereo not given),inactive
13,COc1ccc2[nH]c3c(=O)n(Cc4ccco4)cnc3c2c1,inactive
14,CCOc1ccc2[nH]c(=O)c(CN(Cc3nnnn3CCc3ccccc3)CC3CCCO3)cc2c1 (stereo not given),13.1 µM (active)
15,CC(=O)N1CCN(CC(c2ccccc2)c2ccccc2)CC1,inactive
16,Cc1ccc2[nH]c(=O)c(CC(=O)O)c(-c3ccccc3)c2c1,inactive
17,O=C(NCc1ccccc1Cl)C1CCN(S(=O)(=O)c2cccc3nonc23)CC1,inactive
18,O=C(c1cccs1)N(Cc1cc2ccccc2[nH]c1=O)CC1CCCO1 (stereo not given),inactive
19,O=C(NCCc1ccc(Cl)cc1)c1cccc(N2CCCC2=O)c1,inactive
20,CCc1ccc2nc(N(CCCN(C)C)C(=O)c3ccc4c(c3)OCCO4)sc2c1,3.29 µM (active)
21,COc1ccc(-c2nc(SCC(=O)N3CCCC3)n[nH]2)cc1,inactive
22,CC[C@]1(O)CC2CN(CCc3c([nH]c4ccccc34)[C@@](C(=O)OC)(c3cc4c(cc3OC)N(C=O)[C@H]3[C@@](O)(C(=O)OC)[C@H](OC(C)=O)[C@]5(CC)C=CCN6CC[C@]43[C@@H]65)C2)C1 (stereo not given in full),0.147 µM (active)
23,Cc1ccc(C2Nc3cccc4cccc(c34)N2)cc1,inactive
24,COc1cc2cc(C(=O)N/N=C/c3cccc(OC)c3OC)[nH]c2cc1OC,inactive
25,NNC(=O)c1nnn(-c2nonc2N)c1CN1CCCC1,inactive
26,Cc1cc2c(cc1C)N(Cc1ccccc1)C1=NCCCN12,11.7 µM (active)
27,CC(=O)c1cccc(NC(=S)N2CCCC2)c1,inactive

row,SMILES,Potency
1,O=C(Nc1cccc(Cl)c1)OCc1ccccn1,inactive
2,CCN(CC(=O)Nc1cccc(S(N)(=O)=O)c1)Cc1nc2ccccc2c(=O)[nH]1,inactive
3,COc1ccc(C(=O)Cc2cnn(-c3ccccc3)c2)c(O)c1,inactive
4,CCN(CC)C(=O)Oc1ccc(Br)cc1C(=O)Nc1ccc(F)c(Cl)c1,9.28 µM (active)
5,Cc1ccc(C(=O)N/C(=C/c2cccs2)C(=O)N2CCCCC2)cc1,inactive
6,Cc1nn(-c2ccccc2)c(C)c1NC(=O)CCl,4.65 µM (active)
7,O=C(/C=C/c1cccc([N+](=O)[O-])c1)OCC(=O)N1CCOCC1,inactive
8,CCCCn1c(SCC(=O)N2CCC(C(=O)OCC)CC2)nc2cc(S(N)(=O)=O)ccc21,13.1 µM (active)
9,CCCCN(CC(=O)Nc1cccc(S(=O)(=O)N2CCCC2)c1)Cc1nc2ccccc2c(=O)[nH]1,3.7 µM (active)
10,COc1ccc2c(C(=O)c3ccc(C)cc3)n(CCC(N)=O)[n+]([O-])c2c1,inactive
11,CC(C)(C)C(=O)CN1C2=NCCN2c2ccccc21,inactive
12,Cc1ccnc(N2CCCC(C(=O)Nc3cc(F)ccc3C)C2)n1 (stereo not given),inactive
13,O=C(NNC(=O)C1CCN(c2ncccn2)CC1)c1ccccc1,inactive
14,CCc1c(C)nc(N)n2c(SCC(=O)NC3CCCCC3)nnc12,inactive
15,COC(=O)COc1ccc2c(=O)c(Oc3ccccc3Br)coc2c1,inactive
16,Cc1ccc(C(=O)COC(=O)CCN2C(=O)C3C4CCC(C4)C3C2=O)cc1C (stereo not given),inactive
17,CN(C(=O)CN(CCO)CC(=O)N(C)C(C)(C)Cc1ccccc1)C(C)(C)Cc1ccccc1,inactive and 9.28 µM (active)
18,Cc1c(C)c(C)c(S(=O)(=O)N2CCC3(CC2)OCCO3)c(C)c1C,inactive
19,CCCn1cc(S(=O)(=O)c2ccc(C)cc2)c(=O)c2cc(OCC)ccc21,inactive
20,COc1cc(S(=O)(=O)N2CCN=C2c2ccccc2)ccc1Cl,inactive
21,COc1cc(OC)cc(C(=O)NCCSCc2ccc(Cl)cc2)c1,inactive
22,COc1ccc(C(=O)OCC(=O)c2ccc(C)c(S(=O)(=O)N3CCOCC3)c2)cc1OC,inactive
23,CCCCn1c(SCC(=O)N2CCCC2=O)nc2cc(S(N)(=O)=O)ccc21,inactive
24,CCCc1cc(=O)[nH]c2nnc(SCC(=O)Nc3nnc(SCC)s3)n12,inactive
25,O=C(CCNC(=O)c1ccccc1Cl)NCc1ccco1,inactive
26,COc1cc(NS(=O)(=O)c2ccc(NC(=O)c3ccc([N+](=O)[O-])cc3)cc2)ncn1,inactive
27,CCSc1nnc(NC(=O)Cc2ccccc2OC)s1,inactive

row,SMILES,Potency
1,Cc1n[nH]c(=O)c2c(NC(=O)CSc3ccccc3F)oc(C)c12,inactive
2,CN(C)CCN(C(=O)C1=COCCO1)c1nc2ccc(Cl)cc2s1,inactive
3,CN(C(=O)CN1C(=O)/C(=C/c2ccc(Cl)cc2)SC1=S)C1CCS(=O)(=O)C1 (stereo not given),inactive
4,O=C(Nc1ccc(C(=O)N2CCCCC2)cc1)c1cccc([N+](=O)[O-])c1,inactive
5,Clc1ccc(N/N=C/c2cccs2)nn1,inactive
6,CC1C(=O)Nc2ccccc2N1C(=O)c1ccc(F)cc1F (stereo not given),inactive
7,O=C(Nc1cc(-c2nc3ncccc3o2)ccc1Cl)c1ccco1,inactive
8,CCN(CC(=O)Nc1ccccc1C(F)(F)F)C(=O)CSCc1c(C)noc1C,inactive
9,Cc1nn(-c2ccccc2)c(C)c1NC(=O)COC(=O)Cc1ccccc1,inactive
10,O=C(NCCN1CCN(C(=O)c2cccc([N+](=O)[O-])c2)CC1)C(=O)NCc1ccc(Cl)cc1,inactive
11,O=C(Nc1ncc([N+](=O)[O-])s1)C1COc2ccccc2O1 (stereo not given),inactive
12,Cc1cccc(C)c1NC(=O)CNC(=O)c1ccc2c(c1)OCCO2,inactive
13,COc1ccc(C(=O)Nc2nncs2)c(OC)c1,inactive
14,COCCOC(=O)C1=C(C)N=c2s/c(=C\c3cccs3)c(=O)n2C1c1cccs1 (stereo not given),4.15 µM (active)
15,O=c1cc(CO)oc(CN2CCC(Cc3ccccc3)CC2)c1O,inactive
16,COc1ccc(C(=O)N2CCCCC2C(=O)Nc2ccc(-n3nc(C)cc3C)cc2)o1 (stereo not given),inactive
17,CCC(C(=O)OCCN(CC)CC)c1ccccc1 (stereo not given),inactive
18,CCCCN1C(=O)C(=O)N(CC(=O)Nc2cccc(C(C)=O)c2)C1=O,inactive
19,Cc1ccc(C(=O)NCC(=O)OCc2nnc(-c3ccccc3)o2)cc1,inactive
20,CCc1ccc(NC(=O)Nc2ccncc2)cc1,13.1 µM (active)
21,CCOC(=O)C1=C(C)N=C2c3ccccc3C(=O)C2C1c1ccc(Br)cc1 (stereo not given),9.28 µM (active)
22,CCOc1ccc(OCC)c(NC(=O)CCS(=O)(=O)c2ccc(C)cc2)c1,inactive
23,CC1=CCC2C(=O)N(c3cccc(C(=O)NC(C)c4ccccc4)c3)C(=O)C2C1 (stereo not given),inactive
24,CCC(c1nnnn1Cc1ccccc1)N(Cc1cc2cc(OC)ccc2[nH]c1=O)CC1CCCO1 (stereo not given),5.86 µM (active)
